The results in this text go back to PMC5540273 (PLoS ONE, 2017).

Conditions in all cases: concentration: 1 μM,replicates: in singlicate; n = 1
Assay [1] has as its system T1, MEK5.
T1 construct: gene MAP2K5

In assay [2] the test system is T2, MEK6.
T2 construct: gene MAP2K6

Assay [3] deals with MELK.
For assay [4], the system named is MERTK.
The subject of assay [5] is MET.
The test system of assay [6] is T3, MINK.
T3 construct: gene MINK1

For assay [7], the system named is MKK7.
The subject of assay [8] is MKNK1.
In assay [9] the test system is MKNK2.
Assay [10] concerns T4, MLCK.
T4 construct: gene MYLK3
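Further: KINOMEscan kinase panel screen.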

In the case of `C=CC(=O)Nc1cc2c(Nc3ccc(F)c(Cl)c3)ncnc2cc1OCCCN1CCOCC1` [GW781483], the “%Inh” value came out at 97.4% in assay [1]; 0% in assay [2]; 28% in assay [3]; 0% in assay [4]; 50% in assay [5]; 26% in assay [6]. Moreover, the “%Inh” value in assay [7] is recorded as 62%; in assay [8] it was 0%; in assay [9] it was 76%; in [10] it was 0%.

For `Cl.Cl.NC[C@H](CC1CCCCC1)NC(=O)c1cc(Br)c(-c2ccnc3[nH]ccc23)s1` [GSK1581427], the “%Inh” value was 15% in assay [1]; 0% in assay [2]; 76% in assay [3]; 47% in assay [4]; 0% in [5]; 24% in assay [6]. Also, the “%Inh” value worked out at 0% in [7], 13% in [8], 88% in assay [9] and 39% in assay [10].

In the case of `CN(C)CCOc1ccc(-c2cc(-c3c[nH]nc3-c3ccccn3)ccn2)cc1` [GW835314], the “%Inh” value in assay [1] is 30%; in [2], 0%; in assay [3], 11%; in assay [4] it was 0%; in assay [5], 2%; in [6] it was 89%. Besides, the “%Inh” value in assay [7] turned out to be 13%; in [8], 0%; in [9] it was 13%; in assay [10] it was 0%.

Regarding `Cc1cc2cn[nH]c2cc1-c1cccc2c(N)c(C(N)=O)nnc12`, the “%Inh” value is reported as 43% in assay [1]; 4% in assay [2]; 5% in [3]; 0% in [4]; 7% in assay [5]; 55% in assay [6]. Moreover, the “%Inh” value in [7] is on record as 27%; in assay [8], 11%; in assay [9], 23%; in assay [10] it was 0%.

With `CN(C)CC(O)COc1ccc(Nc2nccc(-c3cnn4nc(N5CCOCC5)ccc34)n2)cc1` (stereo not shown) [GW767488], the “%Inh” value was found to be 56% in [1]; 47% in assay [2]; 65% in assay [3]; 32% in [4]; 0% in assay [5]; 55% in [6]. For the same compound, the “%Inh” value was found to be 0% in [7], 41% in [8], 83% in assay [9] and 0% in assay [10].

In the case of `CCN(CC)CCCCNc1ncc2cc(-c3c(Cl)cccc3Cl)c(NC(=O)NC(C)(C)C)nc2n1`, the “%Inh” value in [1] is recorded as 88%; in assay [2], 16%; in assay [3], 19%; in [4], 82%; in assay [5], 60%; in [6], 45%. For the same compound, the “%Inh” value in assay [7] was 0%; in assay [8], 1%; in assay [9] it was 0%; in assay [10], 11%.

Regarding `Cc1ccc2c(-c3ccncc3)c(-c3ccc(F)cc3)nn2c1.Cl` [GW461484], the “%Inh” value is 9% in assay [1]; 0% in assay [2]; 14% in assay [3]; 13% in assay [4]; 0% in assay [5]; 72% in [6]. The “%Inh” value in assay [7] came out at 0%; in assay [8] it was 23%; in assay [9], 37%; in assay [10] it was 0%.

Consider `O=C(NCCNc1ccnc(NCc2ccc(F)cc2)n1)c1cc2ccccc2s1` [GSK1379944], for which the “%Inh” value in [1] is reported as 6%; in [2] it was 0%; in assay [3], 0%; in [4], 34%; in [5], 12%; in [6], 0%. Besides, the “%Inh” value in [7] was determined as 26%; in [8] it was 8%; in [9] it was 12%; in assay [10] it was 0%.

For `Cl.Cl.Nc1nc(-c2ccc3c(N)n[nH]c3c2)cc(N2CCCC(NC(=O)c3ccccc3)C2)n1` (stereo not shown) [GSK2286775], the “%Inh” value in assay [1] was 9%; in assay [2] it was 22%; in [3] it was 0%; in assay [4] it was 0%; in [5], 0%; in assay [6] it was 17%. Also, the “%Inh” value in [7] came out at 0%; in assay [8] it was 12%; in [9] it was 27%; in assay [10], 0%.

As for `C[C@@H]1CCN(C(=O)CC#N)C[C@@H]1N(C)c1ncnc2[nH]ccc12`, the “%Inh” value in [1] is 0%; in assay [2] it was 0%; in [3], 23%; in assay [4], 0%; in assay [5], 0%; in [6] it was 0%. The “%Inh” value in [7], in assay [8], in assay [9] and in [10] was 0% in each case.

`Cc1occc1-c1nc(N)c(OC[C@@H](N)Cc2c[nH]c3ccccc23)cc1-c1cc2c(C)n[nH]c2cn1` [GSK1660450]: the “%Inh” value in [1] is given as 77%; in assay [2], 0%; in assay [3] it was 35%; in [4] it was 31%; in assay [5] it was 0%; in [6], 97.5%. For the same compound, the “%Inh” value in assay [7] is given as 0%; in assay [8], 0%; in assay [9], 7%; in assay [10], 2%.

`Nc1nc(Nc2ccccc2)cc(-c2ccc3c(N)n[nH]c3c2)n1` [GSK2225749]: the “%Inh” value in assay [1] is 28%; in [2] it was 0%; in assay [3], 58%; in assay [4] it was 26%; in [5], 0%; in [6] it was 47%. Moreover, the “%Inh” value in [7] worked out at 0%; in assay [8] it was 9%; in [9], 56%; in [10], 18%.

For `COc1ccc(C[C@@H](CN)NC(=O)c2cc(Br)c(-c3ccnc4[nH]ccc34)s2)cc1.Cl.Cl` [GSK1389063], the “%Inh” value in assay [1] was determined as 43%; in assay [2] it was 100%; in assay [3], 100%; in assay [4], 70%; in assay [5] it was 33%; in assay [6], 78%. Besides, the “%Inh” value in [7] stood at 82%; in [8] it was 13%; in assay [9], 97%; in assay [10] it was 95.4%.
